What was measured:
Assay in all cases: growth AUC relative to DMSO control (median of replicates) (fraction); higher = more growth (less inhibition), active = hit call of the paper
Details in all cases: 20 µM; 24 h;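 active = AUC reduced over 20% with Padj below 0.05 in at least 2 of 3 replicates; inactive = otherwise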
[1] = tested on: Akkermansia muciniphila
In short: (§1)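 Gut bacteria were grown singly in mGAM at 37 °C without oxygen, from OD600 0.05, alongside 20 µM compound in 1% DMSO, and OD600 was read each hour for 24 h. Area under the growth curve was normalised to the median of solvent-only wells per plate, or to row and column medians on the industrial chemical plate. The minimum OD was set to 0 beforehand, and the reported value is the median of three biological replicates grown on separate days.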

[2] = tested on: Bacteroides caccae
In short: as §1

[3] = tested on: Bacteroides clarus
In short: as §1

[4] = tested on: Bacteroides dorei
In short: as §1

[5] = tested on: Bacteroides stercoris
In short: as §1

[6] = tested on: Bacteroides thetaiotaomicron
In short: as §1

[7] = tested on: Bacteroides uniformis
In short: as §1

[8] = tested on: Bifidobacterium longum subsp. longum
In short: as §1

[9] = tested on: Clostridium difficile
In short: as §1

[10] = tested on: Collinsella aerofaciens
In short: as §1

[11] = tested on: Coprococcus comes
In short: as §1

[12] = tested on: Escherichia coli ED1a
In short: as §1

[13] = tested on: Escherichia coli IAI1
In short: as §1

[14] = tested on: Eubacterium rectale
In short: as §1

[15] = tested on: Fusobacterium nucleatum subsp. animalis
In short: as §1

[16] = tested on: Lactobacillus gasseri
In short: as §1

[17] = tested on: Lactobacillus paracasei
In short: as §1

[18] = tested on: Odoribacter splanchnicus
In short: as §1

[19] = tested on: Parabacteroides distasonis
In short: as §1

[20] = tested on: Parabacteroides merdae
In short: as §1

Measured: growth AUC

C=CCc1ccc(OC)c(OC)c1
inactive: [1] 1.02 | [2] 1.04 | [3] 0.998 | [4] 1.06 | [5] 1.01 | [6] 1.03 | [7] 1.04 | [8] 1.11 | [9] 0.984 | [10] 1.03 | [11] 1.01 | [12] 0.994 | [13] 1.04 | [14] 1 | [15] 1.06 | [16] 1.03 | [17] 1 | [19] 1.3 | [20] 1.04
active: [18] 0.694

CC(C)(c1ccc(O)cc1)c1ccc(O)cc1
inactive: [1] 1.01 | [2] 1.07 | [3] 1.04 | [4] 1.01 | [5] 1.14 | [6] 1.02 | [7] 1.06 | [8] 1.06 | [9] 1.08 | [10] 1.03 | [11] 1.01 | [12] 0.994 | [13] 0.989 | [14] 1.04 | [15] 1.1 | [16] 1 | [17] 1.04 | [18] 1.07 | [19] 1.38 | [20] 1.07

COc1c(Cl)ccc(Cl)c1C(=O)O
inactive: [1] 0.878 | [2] 0.997 | [3] 0.975 | [4] 1.01 | [5] 0.961 | [6] 1 | [7] 0.947 | [8] 0.926 | [9] 1.01 | [10] 1.04 | [11] 1.01 | [12] 0.99 | [13] 0.986 | [14] 0.912 | [15] 0.914 | [16] 1.26 | [17] 0.919 | [18] 0.978 | [19] 1 | [20] 1

CC(Oc1ccc(Cl)cc1Cl)C(=O)NC(C)(C#N)C(C)C (stereo not given)
inactive: [1] 1.27 | [2] 0.944 | [3] 1 | [4] 0.999 | [5] 0.99 | [6] 0.964 | [7] 0.92 | [8] 1.02 | [9] 0.935 | [10] 0.977 | [11] 1.02 | [12] 0.989 | [13] 1.01 | [14] 1.13 | [15] 0.972 | [16] 0.803 | [17] 0.997 | [18] 0.838 | [20] 0.981
active: [19] 0.65

CCc1cccc(CC)c1N(COC)C(=O)CS(=O)(=O)[O-].[Na+]
inactive: [1] 1.02 | [2] 0.953 | [3] 1.01 | [4] 0.989 | [5] 1.07 | [6] 0.876 | [7] 0.996 | [8] 1.04 | [9] 1.07 | [10] 0.966 | [11] 0.971 | [12] 0.979 | [13] 0.987 | [14] 1.02 | [15] 1.07 | [16] 1.05 | [17] 1.02 | [18] 1.01 | [19] 1 | [20] 1.01

CCCCOC(=O)COc1ccc(Cl)cc1Cl
inactive: [1] 1.06 | [2] 0.975 | [3] 1.02 | [4] 0.996 | [5] 1.09 | [6] 0.987 | [7] 1.02 | [8] 0.965 | [9] 0.999 | [10] 0.957 | [11] 0.991 | [12] 0.981 | [13] 1.03 | [14] 0.979 | [15] 1.08 | [16] 1.06 | [17] 0.839 | [18] 0.946 | [19] 0.994 | [20] 0.979

O=C(O)COc1cc(N2C(=O)C3=C(CCCC3)C2=O)c(F)cc1Cl
inactive: [1] 0.82 | [2] 0.999 | [3] 0.98 | [4] 0.968 | [5] 1.08 | [6] 0.975 | [7] 1.05 | [8] 1.04 | [9] 1.02 | [10] 0.967 | [11] 1.01 | [12] 1.01 | [13] 1 | [14] 1.03 | [15] 1.02 | [16] 0.967 | [17] 1.05 | [18] 1.03 | [19] 1.03 | [20] 1.04

COCCOc1ccccc1S(=O)(=O)NC(=O)Nc1nc(OC)nc(OC)n1
inactive: [1] 1.03 | [2] 0.976 | [3] 0.97 | [4] 0.962 | [5] 0.92 | [6] 1 | [7] 1.02 | [8] 1.06 | [9] 0.984 | [10] 0.908 | [11] 0.987 | [12] 0.959 | [13] 0.97 | [14] 0.983 | [15] 0.983 | [16] 0.88 | [17] 1.02 | [18] 1.08 | [19] 0.978 | [20] 0.94

CN(C(=O)NC(C)(C)c1ccccc1)c1ccccc1
inactive: [1] 0.911 | [2] 1.04 | [3] 0.999 | [4] 0.988 | [5] 0.824 | [6] 1.01 | [7] 1.03 | [8] 0.916 | [9] 1.04 | [10] 0.969 | [11] 1.01 | [12] 1.01 | [13] 0.974 | [14] 0.981 | [15] 0.909 | [16] 1.01 | [17] 0.951 | [18] 1.1 | [19] 0.952 | [20] 1

NC(=O)C1CO1 (stereo not given)
inactive: [2] 0.982 | [3] 0.971 | [4] 0.864 | [6] 0.972 | [7] 0.912 | [8] 0.929 | [9] 1.01 | [10] 0.933 | [11] 0.93 | [12] 0.957 | [13] 0.946 | [14] 0.989 | [15] 0.923 | [16] 0.995 | [17] 1.02 | [18] 0.949 | [19] 0.895 | [20] 0.946
active: [1] 0.657 | [5] 0.586

COc1ccc(NC(=O)N(C)C)cc1Cl
inactive: [1] 0.982 | [2] 0.975 | [3] 1 | [4] 1.01 | [5] 0.891 | [6] 0.995 | [7] 1.02 | [8] 1.11 | [9] 0.995 | [10] 0.94 | [11] 1.03 | [12] 0.981 | [13] 0.957 | [14] 1.01 | [15] 0.973 | [16] 0.916 | [17] 1.02 | [18] 1.1 | [19] 0.99 | [20] 0.916

CC(C)COC(=O)COc1cc(Cl)c(Cl)cc1Cl
inactive: [1] 0.952 | [2] 0.864 | [3] 0.993 | [4] 0.971 | [5] 1.15 | [6] 0.978 | [7] 1.01 | [8] 1.03 | [9] 1 | [10] 0.91 | [11] 1 | [12] 1.01 | [13] 0.998 | [14] 1.02 | [15] 1.01 | [16] 0.91 | [17] 1.08 | [18] 0.969 | [19] 0.971 | [20] 0.946

CCCCOC(=O)[C@@H](C)Oc1ccc(Oc2ccc(C(F)(F)F)cn2)cc1
inactive: [1] 0.865 | [2] 0.983 | [3] 0.932 | [4] 0.951 | [5] 0.851 | [6] 0.948 | [7] 0.918 | [8] 0.969 | [9] 0.989 | [10] 0.963 | [11] 0.961 | [12] 0.989 | [13] 0.997 | [14] 0.918 | [15] 0.789 | [16] 0.915 | [17] 0.993 | [18] 0.977 | [19] 0.844 | [20] 0.96

CC(C)(SC(=O)N1CCCCC1)c1ccccc1
active: [19] 0.778
inactive: [1] 0.978 | [2] 0.973 | [3] 0.982 | [4] 1.01 | [5] 0.945 | [6] 0.927 | [7] 0.965 | [8] 1.01 | [9] 0.99 | [10] 1 | [11] 0.998 | [12] 1.01 | [13] 1.01 | [14] 1.02 | [15] 1.07 | [16] 1.01 | [17] 1.02 | [18] 1 | [20] 0.965

O=C=NC1CCC(CC2CCC(N=C=O)CC2)CC1 (stereo not given)
inactive: [1] 1.05 | [2] 0.986 | [3] 1.03 | [4] 0.939 | [5] 1.03 | [6] 0.995 | [7] 0.996 | [8] 1.05 | [9] 1.01 | [10] 1.02 | [11] 1.08 | [12] 1.02 | [13] 1.03 | [14] 0.973 | [15] 1.05 | [16] 0.921 | [17] 1.12 | [18] 1.06 | [19] 1 | [20] 1.02

CC(C)(NC(=O)NCc1ccccc1Cl)c1ccccc1
inactive: [1] 1.12 | [2] 1 | [3] 1.03 | [4] 0.925 | [5] 0.951 | [6] 1.02 | [7] 0.983 | [8] 1.08 | [9] 1.01 | [10] 0.96 | [11] 1.02 | [12] 1.04 | [13] 1.03 | [14] 1.03 | [15] 1.02 | [16] 0.978 | [17] 0.986 | [18] 1.05 | [19] 1.02 | [20] 0.994
